Experiments:
Assay in all cases: log2 ratio of Biotin-Ahx-Ub-VS probe labelling (compound/DMSO); higher = less target engagement, active = hit call of the paper (q ≤ 0.05, log2 ratio ≤ -1)
Conditions in all cases: treatment time: 3 h
[1] = compound: CCC1N(CCc2sccc12)C(=O)CCl
Procedure, shortened: (§1)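 HEK293T lysate (495 µg per sample, in Tris/CHAPS/IGEPAL buffer with protease inhibitors) was exposed in triplicate to compound at 50 or 200 µM, or to DMSO, for 3 h, then to Biotin-Ahx-Ub-VS (0.5 µM final) for 1 h. The labelled DUBs were enriched on NeutrAvidin, digested with LysC and trypsin, and analysed by diaPASEF LC-MS/MS. Average base-two log ratios of compound over DMSO came from median-normalised label-free quantities by unpaired t-test. Only proteins with at least 2 unique peptides were used.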

[2] = compound: CN1c2ccccc2C(CS1(=O)=O)NC(=O)CCl
Procedure, shortened: as §1

[3] = compound: Cl.ClCC(=O)N1CCc2ncncc2C1
Procedure, shortened: as §1

[4] = compound: Cl.Cn1ncc2C(CCCc12)NC(=O)CCl
Procedure, shortened: as §1

[5] = compound: ClCC(=O)NC1CCOc2ccccc12
Procedure, shortened: as §1

[6] = compound: ClCC(=O)NC1CCCc2ccccc12
Procedure, shortened: (§2)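 Each value is an average ratio of compound to vehicle, calculated by unpaired t-test. Lysate from HEK293T cells (495 µg per sample) was incubated in triplicate with compound over a concentration range or vehicle for 3 h and then with Biotin-Ahx-Ub-VS (0.5 µM final) for 1 h. Probe-labelled deubiquitinases were captured on NeutrAvidin, digested and run by diaPASEF LC-MS/MS, with Spectronaut label-free quantities normalised to the global median. Ratios are log2, and only proteins with at least two unique peptides were used.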

[7] = compound: ClCC(=O)N[C@@H]1CCCc2ccccc12
Procedure, shortened: as §2

[8] = compound: ClCC(=O)N[C@H]1CCCc2ccccc12
Procedure, shortened: as §2

[9] = compound: CCC1N(CCc2cc(OC)c(Cl)cc12)C(=O)CCl
Procedure, shortened: as §1

[10] = compound: CCCC1N(CCc2cc(OC)c(OC)cc12)C(=O)CCl
Procedure, shortened: as §1

Measured: log2 ratio of Biotin-Ahx-Ub-VS probe labelling

UCHL1 (UniProt P09936)
Sequence of UniProt P09936 (P09936 whole entry, looked up): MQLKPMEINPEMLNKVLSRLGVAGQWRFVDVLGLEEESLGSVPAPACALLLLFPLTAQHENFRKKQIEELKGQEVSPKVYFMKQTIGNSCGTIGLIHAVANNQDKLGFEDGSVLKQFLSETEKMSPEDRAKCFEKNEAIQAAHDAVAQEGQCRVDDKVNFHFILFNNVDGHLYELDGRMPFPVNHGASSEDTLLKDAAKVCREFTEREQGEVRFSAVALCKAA
inactive: [1]; compound concentration: 50uM -0.0927 | [1]; compound concentration: 200uM 0.068 | [2]; compound concentration: 50uM -0.207 | [2]; compound concentration: 200uM -0.242 | [3]; compound concentration: 50uM -0.16 | [3]; compound concentration: 200uM -0.504 | [4]; compound concentration: 50uM -0.114 | [4]; compound concentration: 200uM 0.145 | [5]; compound concentration: 50uM 0.105 | [5]; compound concentration: 200uM 0.0647 | [6]; compound concentration: 0.78uM -0.218 | [6]; compound concentration: 1.56uM -0.0576 | [6]; compound concentration: 3.13uM -0.283 | [6]; compound concentration: 6.25uM -0.158 | [6]; compound concentration: 12.5uM -0.19 | [6]; compound concentration: 25uM -0.341 | [6]; compound concentration: 50uM -0.22 | [6]; compound concentration: 100uM -0.163 | [6]; compound concentration: 200uM -0.254 | [7]; compound concentration: 0.78uM -0.29 | [7]; compound concentration: 1.56uM -0.214 | [7]; compound concentration: 3.13uM -0.161 | [7]; compound concentration: 6.25uM -0.154 | [7]; compound concentration: 12.5uM -0.211 | [7]; compound concentration: 25uM -0.116 | [7]; compound concentration: 50uM -0.259 | [7]; compound concentration: 100uM -0.155 | [7]; compound concentration: 200uM -0.0847 | [8]; compound concentration: 0.78uM -0.211 | [8]; compound concentration: 1.56uM -0.304 | [8]; compound concentration: 3.13uM -0.239 | [8]; compound concentration: 6.25uM -0.187 | [8]; compound concentration: 12.5uM -0.239 | [8]; compound concentration: 25uM -0.196 | [8]; compound concentration: 50uM -0.16 | [8]; compound concentration: 100uM -0.204 | [8]; compound concentration: 200uM -0.267 | [9]; compound concentration: 50uM 0.0838 | [9]; compound concentration: 200uM 0.00983 | [10]; compound concentration: 50uM -0.262 | [10]; compound concentration: 200uM -0.45

COPS5 (UniProt Q92905)
Sequence of UniProt Q92905 (Q92905 whole entry, looked up): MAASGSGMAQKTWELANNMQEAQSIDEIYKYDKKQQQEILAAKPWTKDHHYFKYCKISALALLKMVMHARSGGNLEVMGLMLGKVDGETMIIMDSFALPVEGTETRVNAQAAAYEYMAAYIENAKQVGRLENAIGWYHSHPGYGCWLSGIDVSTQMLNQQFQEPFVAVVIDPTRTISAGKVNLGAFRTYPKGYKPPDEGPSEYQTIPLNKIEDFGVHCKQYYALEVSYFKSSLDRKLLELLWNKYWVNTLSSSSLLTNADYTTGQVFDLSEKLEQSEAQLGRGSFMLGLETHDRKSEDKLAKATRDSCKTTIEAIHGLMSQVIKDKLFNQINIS
inactive: [1]; compound concentration: 50uM -0.164 | [1]; compound concentration: 200uM 0.0997 | [2]; compound concentration: 50uM -0.182 | [2]; compound concentration: 200uM 0.168 | [3]; compound concentration: 50uM -0.296 | [3]; compound concentration: 200uM -0.179 | [4]; compound concentration: 50uM -0.177 | [4]; compound concentration: 200uM -0.131 | [5]; compound concentration: 50uM 0.175 | [5]; compound concentration: 200uM -0.0253 | [6]; compound concentration: 0.78uM 0.0364 | [6]; compound concentration: 1.56uM -0.0289 | [6]; compound concentration: 3.13uM -0.0264 | [6]; compound concentration: 6.25uM 0.0604 | [6]; compound concentration: 12.5uM -0.134 | [6]; compound concentration: 25uM -0.0881 | [6]; compound concentration: 50uM -0.183 | [6]; compound concentration: 100uM -0.315 | [6]; compound concentration: 200uM -0.041 | [7]; compound concentration: 0.78uM -0.237 | [7]; compound concentration: 1.56uM -0.152 | [7]; compound concentration: 3.13uM -0.15 | [7]; compound concentration: 6.25uM 0.209 | [7]; compound concentration: 12.5uM -0.0611 | [7]; compound concentration: 25uM -0.26 | [7]; compound concentration: 50uM -0.29 | [7]; compound concentration: 100uM -0.155 | [7]; compound concentration: 200uM 0.052 | [8]; compound concentration: 0.78uM -0.209 | [8]; compound concentration: 1.56uM 0.0351 | [8]; compound concentration: 3.13uM -0.059 | [8]; compound concentration: 6.25uM -0.0717 | [8]; compound concentration: 12.5uM 0.171 | [8]; compound concentration: 25uM 0.148 | [8]; compound concentration: 50uM -0.0575 | [8]; compound concentration: 100uM 0.0499 | [8]; compound concentration: 200uM -0.0918 | [9]; compound concentration: 50uM 0.0938 | [9]; compound concentration: 200uM 0.311 | [10]; compound concentration: 50uM -0.111 | [10]; compound concentration: 200uM 0.0826

USP28 (UniProt Q96RU2)
Sequence of UniProt Q96RU2 (Q96RU2 whole entry): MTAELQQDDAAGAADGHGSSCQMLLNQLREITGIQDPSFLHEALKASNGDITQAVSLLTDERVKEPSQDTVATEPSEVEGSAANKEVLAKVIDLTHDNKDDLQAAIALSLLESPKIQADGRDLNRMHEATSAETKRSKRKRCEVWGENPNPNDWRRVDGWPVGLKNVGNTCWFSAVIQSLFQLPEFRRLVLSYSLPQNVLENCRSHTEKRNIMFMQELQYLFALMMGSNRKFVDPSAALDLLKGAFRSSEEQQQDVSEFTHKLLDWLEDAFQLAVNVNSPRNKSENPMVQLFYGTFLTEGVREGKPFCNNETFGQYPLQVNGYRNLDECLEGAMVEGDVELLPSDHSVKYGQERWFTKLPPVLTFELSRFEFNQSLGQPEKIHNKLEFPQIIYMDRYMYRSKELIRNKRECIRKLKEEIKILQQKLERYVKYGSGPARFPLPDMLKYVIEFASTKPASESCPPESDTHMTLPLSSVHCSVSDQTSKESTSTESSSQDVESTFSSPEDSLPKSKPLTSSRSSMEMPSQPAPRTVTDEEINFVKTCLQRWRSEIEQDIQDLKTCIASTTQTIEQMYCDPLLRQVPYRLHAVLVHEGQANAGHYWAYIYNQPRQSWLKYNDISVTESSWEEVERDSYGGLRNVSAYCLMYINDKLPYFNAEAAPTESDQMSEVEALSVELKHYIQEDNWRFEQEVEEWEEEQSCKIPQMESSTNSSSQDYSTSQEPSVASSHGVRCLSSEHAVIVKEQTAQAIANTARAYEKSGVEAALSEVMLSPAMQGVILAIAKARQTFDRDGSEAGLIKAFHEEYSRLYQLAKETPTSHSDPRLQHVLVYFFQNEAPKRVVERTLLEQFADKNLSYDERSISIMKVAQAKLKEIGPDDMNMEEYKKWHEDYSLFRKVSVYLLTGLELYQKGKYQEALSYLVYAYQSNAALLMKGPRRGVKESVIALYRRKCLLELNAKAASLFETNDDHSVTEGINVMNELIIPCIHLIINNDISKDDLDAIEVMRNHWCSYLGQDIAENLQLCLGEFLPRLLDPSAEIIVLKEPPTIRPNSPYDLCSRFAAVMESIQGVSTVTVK
inactive: [1]; compound concentration: 50uM -0.105 | [1]; compound concentration: 200uM -0.495 | [2]; compound concentration: 50uM -0.127 | [2]; compound concentration: 200uM -0.556 | [3]; compound concentration: 50uM -0.0823 | [3]; compound concentration: 200uM -0.643 | [4]; compound concentration: 50uM 0.00687 | [4]; compound concentration: 200uM -0.349 | [5]; compound concentration: 50uM 0.0277 | [5]; compound concentration: 200uM -0.467 | [6]; compound concentration: 0.78uM -0.115 | [6]; compound concentration: 1.56uM 0.0493 | [6]; compound concentration: 3.13uM -0.068 | [6]; compound concentration: 6.25uM -0.0775 | [6]; compound concentration: 12.5uM -0.136 | [6]; compound concentration: 25uM -0.188 | [6]; compound concentration: 50uM -0.185 | [6]; compound concentration: 100uM -0.427 | [6]; compound concentration: 200uM -0.751 | [7]; compound concentration: 0.78uM -0.289 | [7]; compound concentration: 1.56uM -0.168 | [7]; compound concentration: 3.13uM -0.114 | [7]; compound concentration: 6.25uM -0.181 | [7]; compound concentration: 12.5uM -0.122 | [7]; compound concentration: 25uM -0.154 | [7]; compound concentration: 50uM -0.239 | [7]; compound concentration: 100uM -0.221 | [7]; compound concentration: 200uM -0.426 | [8]; compound concentration: 0.78uM -0.0897 | [8]; compound concentration: 1.56uM -0.144 | [8]; compound concentration: 3.13uM -0.065 | [8]; compound concentration: 6.25uM 0.0299 | [8]; compound concentration: 12.5uM -0.143 | [8]; compound concentration: 25uM -0.24 | [8]; compound concentration: 50uM -0.318 | [8]; compound concentration: 100uM -0.618 | [8]; compound concentration: 200uM -0.996 | [9]; compound concentration: 50uM -0.146 | [9]; compound concentration: 200uM -0.945 | [10]; compound concentration: 50uM -0.218 | [10]; compound concentration: 200uM -0.719

USP7 (UniProt Q93009)
Sequence of UniProt Q93009 (Q93009 whole entry, looked up): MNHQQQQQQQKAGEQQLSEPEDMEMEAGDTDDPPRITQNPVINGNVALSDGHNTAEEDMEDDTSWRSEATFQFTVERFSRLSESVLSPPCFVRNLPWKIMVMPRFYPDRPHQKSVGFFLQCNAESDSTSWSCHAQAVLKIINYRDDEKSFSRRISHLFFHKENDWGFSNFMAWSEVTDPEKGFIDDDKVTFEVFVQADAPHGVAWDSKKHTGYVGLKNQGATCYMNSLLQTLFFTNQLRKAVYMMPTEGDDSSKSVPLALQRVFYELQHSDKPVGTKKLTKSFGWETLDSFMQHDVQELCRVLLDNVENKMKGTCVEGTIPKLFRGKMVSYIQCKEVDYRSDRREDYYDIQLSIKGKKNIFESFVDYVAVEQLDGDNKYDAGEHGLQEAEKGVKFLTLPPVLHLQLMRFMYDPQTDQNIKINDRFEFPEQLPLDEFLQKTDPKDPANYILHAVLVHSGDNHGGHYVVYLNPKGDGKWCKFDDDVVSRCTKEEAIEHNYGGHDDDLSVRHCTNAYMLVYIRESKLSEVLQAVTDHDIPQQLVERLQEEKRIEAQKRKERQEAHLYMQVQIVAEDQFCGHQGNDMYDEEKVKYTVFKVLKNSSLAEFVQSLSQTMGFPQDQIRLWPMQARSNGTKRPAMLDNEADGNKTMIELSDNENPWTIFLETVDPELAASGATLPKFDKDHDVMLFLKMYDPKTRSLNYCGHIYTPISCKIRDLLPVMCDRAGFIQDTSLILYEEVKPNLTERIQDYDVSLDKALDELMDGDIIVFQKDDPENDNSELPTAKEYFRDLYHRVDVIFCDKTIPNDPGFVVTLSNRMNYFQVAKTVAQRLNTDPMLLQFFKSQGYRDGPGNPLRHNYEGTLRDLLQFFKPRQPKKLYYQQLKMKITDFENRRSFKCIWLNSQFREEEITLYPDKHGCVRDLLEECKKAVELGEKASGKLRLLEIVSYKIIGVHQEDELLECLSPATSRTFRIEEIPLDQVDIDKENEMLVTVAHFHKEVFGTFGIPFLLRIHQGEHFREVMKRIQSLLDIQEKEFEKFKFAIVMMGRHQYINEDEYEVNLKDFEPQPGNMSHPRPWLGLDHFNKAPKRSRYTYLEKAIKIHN
inactive: [1]; compound concentration: 50uM -0.421 | [2]; compound concentration: 50uM -0.133 | [2]; compound concentration: 200uM -0.121 | [3]; compound concentration: 50uM -0.0285 | [3]; compound concentration: 200uM -0.558 | [4]; compound concentration: 50uM 0.09 | [4]; compound concentration: 200uM -0.0475 | [5]; compound concentration: 50uM -0.0159 | [5]; compound concentration: 200uM -0.18 | [6]; compound concentration: 0.78uM -0.0291 | [6]; compound concentration: 1.56uM 0.0294 | [6]; compound concentration: 3.13uM -0.0887 | [6]; compound concentration: 6.25uM -0.0846 | [6]; compound concentration: 12.5uM -0.0893 | [6]; compound concentration: 25uM -0.157 | [6]; compound concentration: 50uM -0.0846 | [6]; compound concentration: 100uM -0.00996 | [6]; compound concentration: 200uM -0.173 | [7]; compound concentration: 0.78uM -0.245 | [7]; compound concentration: 1.56uM -0.104 | [7]; compound concentration: 3.13uM -0.126 | [7]; compound concentration: 6.25uM -0.0886 | [7]; compound concentration: 12.5uM -0.122 | [7]; compound concentration: 25uM -0.125 | [7]; compound concentration: 50uM -0.161 | [7]; compound concentration: 100uM -0.145 | [7]; compound concentration: 200uM -0.261 | [8]; compound concentration: 0.78uM -0.0919 | [8]; compound concentration: 1.56uM -0.155 | [8]; compound concentration: 3.13uM -0.109 | [8]; compound concentration: 6.25uM 0.00463 | [8]; compound concentration: 12.5uM -0.0828 | [8]; compound concentration: 25uM -0.0804 | [8]; compound concentration: 50uM -0.017 | [8]; compound concentration: 100uM -0.124 | [8]; compound concentration: 200uM -0.255 | [9]; compound concentration: 50uM -0.321 | [10]; compound concentration: 50uM -0.397
active: [1]; compound concentration: 200uM -1.24 | [9]; compound concentration: 200uM -1.17 | [10]; compound concentration: 200uM -1.18
